We go through 14 compounds from PubChem BioAssay.

The source made the active and inactive calls.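 Rule for the calls, unless noted: active = inhibition of the reporter signal at or above 50%; inactive = inhibition below 50%.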

Assay [1] in a line: inhibitors of TNFa-induced NFkB p65 translocation, primary screen, imaging, HUVEC, MLSMR starter and 10KST1 sets (AID 438;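 active = inhibition above 20% together with a positive visual image hit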;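 note: compound added about 3h40 before a 20 min TNFalpha stimulation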;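 for inhibition: signal is the nuclear over cytoplasmic p65 intensity ratio per well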). Particulars: HUVEC TNFa-induced p65 nuclear translocation; cell count: measured here: nuclei count (cytotoxicity indicator), at 2.08 µM; inhibition: at 2 µM, stronger effect = higher value, 0% TNFa-plus-vehicle, 100% no-TNFa wells.
Assay [2] can be described thus: inhibitors of mutant huntingtin aggregation, primary screen, imaging, exon1htt(103Q)mCFP cells, high-content imaging (AID 483;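 active = visual image review flags a hit and inhibition of aggregation exceeds 20%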;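 note: compound exposure lasted 3 days before fixation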;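 for nuclei count: percent of the per-plate median nuclei count of sample wells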). Particulars: exon1htt(103Q)mCFP cell line, aggregate imaging, at 2 µM; inhibition of aggregation: stronger effect = higher value; nuclei count: measured here: cell count, toxicity.
Assay [3] in a line: inhibitors of E-selectin induction by TNFa, primary screen, imaging, HUVEC, immunofluorescence, MLSMR starter and 10KST1 sets (AID 487;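 active = visually confirmed hit in the image check and inhibition above 20%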;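 for inhibition: signal is fraction of cell area covered by stained E-selectin grains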;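 for nuclei count: 100% = median nuclei count of all wells on the same plate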). Particulars: HUVEC TNFalpha-induced E-selectin immunofluorescence imaging, at 2 µM; inhibition: stronger effect = higher value; nuclei count: measured here: cell number, toxicity.
For assay [4], the target named is Voltage-gated potassium channel subunit beta-2 (Rattus norvegicus) (UniProt P62483). Put plainly: KvBeta enzyme negative modulators, primary screen, biochemical, NADPH fluorescence (AID 622;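 active = fluorescence slope higher than the sample average by over 3 SD, cut at about -0.22 in these data, passing the limit was not always enough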;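 note: slope of raw intensity against log time taken from 70 to 1610 s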). To be noted: recombinant KvBeta, 4-cyanobenzaldehyde reduction, at 10 µM, stronger effect = higher value.
Assay [5] has the same target. Briefly: KvBeta positive modulators, primary screen, biochemical, NADPH fluorescence (AID 623;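 active = NADPH fluorescence slope more negative than the mean of all samples by about 3 SD, 99.7% confidence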;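 note: fluorescence intensity change per second fitted from 20 to 320 s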). To be noted: Recombinant KvBeta, NADPH fluorescence decrease slope, 10 min; at 10 µM; stronger effect = lower value.
For assay [6], the target named is Alpha-2C adrenergic receptor (Homo sapiens) (UniProt P18825). Briefly: modulators of alpha2C/GIRK thallium flux, primary screen, cell-based, HEK293 alpha2C/GIRK1/2 (AID 624;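 active = fluorescence slope after compound addition differing from the mean of all screened samples at 99.7% confidence, in either direction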;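 note: slope of fluorescence ratio to pre-addition baseline per second over 15 to 24 s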). To be noted: thallium flux BTC fluorescence, at 10 µM, actives lie on both sides.
The nature of assay [7]: inhibitors of Sendai virus-induced IRF3 signaling, primary screen, TLR/RLR signaling modifier project, cell-based, Sendai virus stimulus, luciferase, 10K MLSCN set (AID 602276;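 active = inhibition at or above 50% at 10 µM; inactive = inhibition below 50%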;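 note: firefly luciferase from ISG56 promoter only with Renilla not read in this screen; 0% = Sendai virus plus DMSO and 100% = medium plus DMSO without virus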). Particulars: HEK293 RL24 IRF3 luciferase reporter, at 10 µM, stronger effect = higher value. For orientation: Reporter assays use an easily measured gene product as a stand-in for the process of interest.
The nature of assay [8]: inhibitors of poly I:C-induced TLR3 signaling, primary screen, cell-based, poly I:C stimulus, luciferase, 10K MLSCN set (AID 602277). Particulars: HEK293-TLR3 RL24 IRF3 luciferase reporter, at 10 µM, stronger effect = higher value.

Voltage-gated potassium channel subunit beta-2 (Rattus norvegicus), sequence (P62483 whole entry, looked up): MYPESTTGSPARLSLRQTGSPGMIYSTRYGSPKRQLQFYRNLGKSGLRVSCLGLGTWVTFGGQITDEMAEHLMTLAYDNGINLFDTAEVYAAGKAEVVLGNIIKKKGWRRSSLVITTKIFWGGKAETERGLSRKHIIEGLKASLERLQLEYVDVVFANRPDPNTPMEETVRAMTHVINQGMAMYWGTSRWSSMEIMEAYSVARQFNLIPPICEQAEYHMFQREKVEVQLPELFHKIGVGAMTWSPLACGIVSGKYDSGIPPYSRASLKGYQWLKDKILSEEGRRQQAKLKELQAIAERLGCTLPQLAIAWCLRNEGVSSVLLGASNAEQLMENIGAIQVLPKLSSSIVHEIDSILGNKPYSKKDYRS
Alpha-2C adrenergic receptor (Homo sapiens), sequence (P18825 whole entry, looked up): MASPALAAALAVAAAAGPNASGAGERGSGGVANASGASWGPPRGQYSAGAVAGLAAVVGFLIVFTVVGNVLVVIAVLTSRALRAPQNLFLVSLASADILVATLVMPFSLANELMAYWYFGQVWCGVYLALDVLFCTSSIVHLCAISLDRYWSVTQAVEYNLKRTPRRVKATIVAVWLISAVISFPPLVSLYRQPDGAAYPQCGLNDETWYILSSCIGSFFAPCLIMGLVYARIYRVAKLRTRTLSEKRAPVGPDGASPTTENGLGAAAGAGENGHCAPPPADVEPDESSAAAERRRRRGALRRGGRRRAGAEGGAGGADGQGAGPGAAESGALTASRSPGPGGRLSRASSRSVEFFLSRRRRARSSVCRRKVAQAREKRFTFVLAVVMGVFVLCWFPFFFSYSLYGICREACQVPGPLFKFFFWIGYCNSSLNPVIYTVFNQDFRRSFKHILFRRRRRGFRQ

Take `CCc1nnc(SCc2cn3c(C)cc(C)nc3n2)n1N`: in assay [1], the cell count came out at 571. In addition, the inhibition (in general, the drop in the measured response relative to a control, in per cent) was -13.6% (inactive) in assay [1], 2.4% (inactive) in assay [3], -4.74% (inactive) in assay [7] and 4.52% (inactive) in assay [8]. Besides, the inhibition of aggregation in assay [2] was -13.3% (inactive). The nuclei count was found to be 104% in assay [2] and 143% in assay [3]. In addition, in assay [4], the fluorescence slope was -0.284 (inactive). Further, in assay [5], the NADPH fluorescence slope is -5.4e-06 (inactive). Further, the slope in assay [6] is 0.00669 (inactive).

Regarding `CN1CCN(CC(=O)N2c3ccccc3C(C)(c3ccccc3)CC2(C)C)CC1` (centres undefined), the cell count in assay [1] stood at 352. Moreover, the inhibition in assay [1] is 2.9% (inactive); in assay [3], -183% (inactive); in assay [7], 35.9% (inactive); in assay [8], 26.8% (inactive). Moreover, the inhibition of aggregation in assay [2] was -16.5% (inactive). In addition, the nuclei count in assay [2] is 74.1%; in assay [3], 146%. Further, the fluorescence slope in assay [4] was -0.353 (inactive). For the same compound, in assay [5], the NADPH fluorescence slope was -6.8e-07 (inactive). The slope in assay [6] was 0.00483 (inactive).

Turning to `CCc1ccc(NC(=O)CSc2nnc(Cc3cccn3C)n2-c2ccc(OC)cc2)cc1`, the cell count in assay [1] came to 891. In addition, the inhibition in assay [1] was 7.4% (inactive); in assay [3] it was -54.1% (inactive); in assay [7], 20.1% (inactive); in assay [8], 23.6% (inactive). In addition, the inhibition of aggregation in assay [2] is -2.2% (inactive). The nuclei count in assay [2] came out at 111%; in assay [3] it was 117%. In addition, in assay [4], the fluorescence slope is -0.609 (inactive). For the same compound, the NADPH fluorescence slope in assay [5] is 1.4e-05 (inactive). Besides, the slope in assay [6] was 0.00529 (inactive).

With `O=C(Nc1ccc(Br)cc1F)c1sccc1-n1cccc1`, the cell count in assay [1] came to 616. The inhibition in assay [1] was -12.7% (inactive); in assay [3], -10.6% (inactive); in assay [7], -1.64% (inactive); in assay [8], -17.5% (inactive). The inhibition of aggregation in assay [2] is -18.9% (inactive). For the same compound, the values for the nuclei count in assay [2] and in assay [3] were 103% and 110%, respectively. Also, in assay [4], the fluorescence slope was -0.397 (inactive). Besides, in assay [5], the NADPH fluorescence slope is -3.4e-05 (inactive). In addition, the slope in assay [6] was 0.00385 (inactive).

Consider `C=CCOc1ccc(/C(CC)=N/O)c(OC)c1`, for which the cell count in assay [1] worked out at 387. Moreover, the inhibition is 15.3% (inactive) in assay [1], -29.6% (inactive) in assay [3], -7.92% (inactive) in assay [7] and 0.412% (inactive) in assay [8]. In addition, in assay [2], the inhibition of aggregation is -5.5% (inactive). The nuclei count was determined as 54.4% in assay [2] and 117% in assay [3]. The fluorescence slope in assay [4] is -0.442 (inactive). For the same compound, the NADPH fluorescence slope in assay [5] is -3.1e-05 (inactive). For the same compound, the slope in assay [6] was 0.00515 (inactive).

As for `CCOC(=O)N1CCN(C(=O)CN(c2ccc(C)cc2)S(=O)(=O)c2c(C)noc2C)CC1`, the cell count in assay [1] came out at 565. Moreover, the inhibition is -28.3% (inactive) in assay [1], -36.7% (inactive) in assay [3], 18.5% (inactive) in assay [7] and 30.7% (inactive) in assay [8]. The inhibition of aggregation in assay [2] is -13% (inactive). For the same compound, the nuclei count in assay [2] was found to be 103%; in assay [3], 108%. The fluorescence slope in assay [4] was -0.617 (inactive). For the same compound, the NADPH fluorescence slope in assay [5] is 1.1e-05 (inactive). Moreover, the slope in assay [6] is 0.00556 (inactive).

As to `CC1=C(C(=O)OCc2ccccc2)C(c2ccco2)n2ncnc2N1` (centres undefined), the cell count in assay [1] worked out at 811. For the same compound, the inhibition in assay [1] was -2.8% (inactive); in assay [3], -31.8% (inactive); in assay [7], 9.4% (inactive); in assay [8] it was 25.1% (inactive). Moreover, the inhibition of aggregation in assay [2] was 7% (inactive). The results for the nuclei count in assay [2] and in assay [3] were 117% and 109%, respectively. Further, the fluorescence slope in assay [4] is -0.595 (inactive). Moreover, the NADPH fluorescence slope in assay [5] was 4.7e-06 (inactive). Further, the slope in assay [6] was 0.00658 (inactive).

Regarding `CCOc1ccc(NC(=O)CSc2nccn2C)cc1`, the cell count in assay [1] was 309. The inhibition in assay [1] is 15.3% (inactive); in assay [3], -28.1% (inactive); in assay [7], -18.3% (inactive); in assay [8], -80.7% (inactive). Further, the inhibition of aggregation in assay [2] is 3.1% (inactive). In addition, the nuclei count in assay [2] stood at 106%; in assay [3] it was 114%. The fluorescence slope in assay [4] is -0.28 (inactive). Besides, the NADPH fluorescence slope in assay [5] is 1e-05 (inactive). Moreover, the slope in assay [6] was 0.00367 (inactive).

With `CCOC(=O)c1cnc(-n2cc(C)cn2)nc1Nc1ccccc1OC`, in assay [1], the cell count was 750. For the same compound, the inhibition in assay [1] is -2.8% (inactive); in assay [3], 12.5% (inactive); in assay [7], 2.82% (inactive); in assay [8], 10.8% (inactive). Further, the inhibition of aggregation in assay [2] is 17.8% (inactive). Moreover, the nuclei count worked out at 105% in assay [2] and 114% in assay [3]. In addition, in assay [4], the fluorescence slope is -0.641 (inactive). In addition, the NADPH fluorescence slope in assay [5] was -4.8e-05 (inactive). Further, the slope in assay [6] is 0.0064 (inactive).

`COCCN(CCOC)c1ncnc2c1cnn2-c1ccccc1`: the cell count in assay [1] is 636. Also, the inhibition in assay [1] was -8.5% (inactive); in assay [3], -14.8% (inactive); in assay [7], -24.8% (inactive); in assay [8], -50.6% (inactive). Further, the inhibition of aggregation in assay [2] was -21.1% (inactive). The nuclei count in assay [2] came out at 113%; in assay [3], 107%. Also, in assay [4], the fluorescence slope is -0.531 (inactive). Moreover, in assay [5], the NADPH fluorescence slope was -2.1e-05 (inactive). In addition, the slope in assay [6] is 0.00603 (inactive).

`Cc1nnc2ccc(N3CCN(c4cccc(C(F)(F)F)c4)CC3)nn12`: the cell count in assay [1] was determined as 596. The inhibition in assay [1] is 5.5% (inactive); in assay [3], -68.3% (inactive); in assay [7], 3.49% (inactive); in assay [8] it was 11.9% (inactive). The inhibition of aggregation in assay [2] was -64.5% (inactive). Further, the nuclei count in assay [2] worked out at 32.1%; in assay [3] it was 134%. Moreover, the fluorescence slope in assay [4] is -0.505 (inactive). The NADPH fluorescence slope in assay [5] was -1.3e-05 (inactive). Moreover, the slope in assay [6] was 0.00619 (inactive).

`O=C(CSCc1cnn(-c2ccccc2)c1-n1cccc1)NCC1CCCO1` (centres undefined): the cell count in assay [1] was found to be 587. The inhibition in assay [1] was -10% (inactive); in assay [3], -1.9% (inactive); in assay [7], 2.57% (inactive); in assay [8], 15.3% (inactive). In addition, in assay [2], the inhibition of aggregation is -10.3% (inactive). Besides, the nuclei count in assay [2] was found to be 101%; in assay [3], 121%. In addition, the fluorescence slope in assay [4] was -0.581 (inactive). Also, in assay [5], the NADPH fluorescence slope is -4.7e-05 (inactive). Also, in assay [6], the slope was 0.00606 (inactive).

Regarding `Cc1cc2cc(CCNC(=O)CC(C)C)c(=O)[nH]c2cc1C`, in assay [1], the cell count is 633. The inhibition in assay [1] is -5.8% (inactive); in assay [3], -40% (inactive); in assay [7] it was -11.5% (inactive); in assay [8] it was -9.56% (inactive). The inhibition of aggregation in assay [2] was 15.1% (inactive). In addition, the nuclei count in assay [2] came out at 83.5%; in assay [3], 107%. In assay [4], the fluorescence slope was -0.595 (inactive). Besides, the NADPH fluorescence slope in assay [5] is -2.7e-05 (inactive). Besides, in assay [6], the slope is 0.00623 (inactive).

Turning to `c1cn2cc(CSC3CCCCC3)nc2s1`, the cell count in assay [1] was determined as 641. Besides, the inhibition is 11% (inactive) in assay [1], -53.3% (inactive) in assay [3], -32.1% (inactive) in assay [7] and -53% (inactive) in assay [8]. Also, in assay [2], the inhibition of aggregation is 12.1% (inactive). The nuclei count was 107% in assay [2] and 140% in assay [3]. The fluorescence slope in assay [4] was -0.585 (inactive). Further, the NADPH fluorescence slope in assay [5] was -4.6e-05 (inactive). Moreover, the slope in assay [6] is 0.00605 (inactive).
